Compounds with a hit are over-represented: about 1.4% of the library has one in this group of screens.
TrxR1 substrate – qHTS Assay for Substrates of Mammalian Selenoprotein Thioredoxin Reductase 1 (TrxR1): qHTS. Thioredoxin reductase 1, cytoplasmic (Rattus norvegicus), O89049. purified TrxR1 substrate turnover, NADPH consumption readout. Potency, µM (series often up to 114 µM), without a hit: top-dose activity change, negative = substrate turnover. actives 0.01% (n = 390,000). AID 588456, 2011; further: potency means the concentration at half of the fitted maximal effect; on the % scale 0 is the no-effect control and ±100 the full control effect; nearly all actives have a fitted effect of over 50% in size
Target sequence (O89049 whole entry, looked up): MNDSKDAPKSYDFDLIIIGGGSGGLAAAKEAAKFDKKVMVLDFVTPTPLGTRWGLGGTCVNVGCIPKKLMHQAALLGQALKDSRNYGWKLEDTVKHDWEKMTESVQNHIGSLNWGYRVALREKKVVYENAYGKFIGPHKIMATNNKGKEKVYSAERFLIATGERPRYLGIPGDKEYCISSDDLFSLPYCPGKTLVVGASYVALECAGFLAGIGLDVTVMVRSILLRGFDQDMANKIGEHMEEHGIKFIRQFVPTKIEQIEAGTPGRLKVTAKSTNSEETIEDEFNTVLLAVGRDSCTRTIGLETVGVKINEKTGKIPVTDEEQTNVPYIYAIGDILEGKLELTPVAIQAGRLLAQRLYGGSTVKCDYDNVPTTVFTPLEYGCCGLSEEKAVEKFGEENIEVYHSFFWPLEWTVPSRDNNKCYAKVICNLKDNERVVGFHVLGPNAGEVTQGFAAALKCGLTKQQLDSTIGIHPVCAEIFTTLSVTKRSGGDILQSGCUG
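Rat TrxR1, dispensed at 90 nM, was prereduced with 400 uM NADPH (final) for 5 min at ~22 deg C, then incubated with compound 15 min before 400 uM selenite. A first-read NADPH fluorescence drop versus no-compound background flagged substrates.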
pAkt inh – HTS Assay for Inhibitors of Akt Phophorylation: Primary Screen; Neuro2A IGF-stimulated pAkt S473 HTRF, 20 min; stronger effect = lower value; activity change, % for hits at 50 µM; actives 0.32% (n = 360,000); in the data active means activity change below about -80%; inconclusive means mostly about -51% to -80%; further: on the % scale 0 is the no-effect control and ±100 the full control effect
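Neuro2A cells in DMEM with 0.5% FBS, overnight at 37 deg C, given compound at single 50 µM final, then IGF (6 nM final) for 20 min at 37 deg C. Lysed; phospho-Akt Ser473 by HTRF after 24 h, 665/615 ratio.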
N370S GC mod – qHTS Assay for Inhibitors and Activators of N370S glucocerebrosidase as a Potential Chaperone Treatment of Gaucher Disease; Lysosomal acid glucosylceramidase (Homo sapiens), P04062; N370S GC spleen homogenate, 4MU-glucoside fluorescence; Potency, µM (series often up to 59.4 µM), for the others: at the highest dose activity change, negative = inhibition, usual class: inhibitors; actives 0.092% (n = 330,000);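 further: potency means the concentration at half of the fitted maximal effect; 0% = full enzyme activity and -100% = no enzyme basal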
AT treatment – qHTS Assay for Identifying a Potential Treatment of Ataxia-Telangiectasia. actives 0.19% (n = 320,000). Potency, µM (highest dose often 57.5 µM), without a hit: at the top dose activation, most hits filed as activators. F2112 A-T fibroblasts, KAP-1 phosphorylation AlphaLISA; neocarzinostatin DNA damage 30 min before lysis; further: potency means the concentration at half of the fitted maximal effect; % of control where 0% means no effect; nearly all actives have a fitted effect of over 45% in size
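ATM-like activity read as KAP-1 phosphorylation via AlphaLISA donor/acceptor antibody pairs after lysis and 6 hr at 25C. Cells were ATM-null patient fibroblasts (F2112, hTERT), dosed 60 min, then exposed to the DSB inducer NCS for 30 min.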
TrxR1 inh-1 – qHTS Assay for Inhibitors of Mammalian Selenoprotein Thioredoxin Reductase 1 (TrxR1): qHTS; Potency, µM (top dose mostly 114 µM), for the others: top-dose activity change, negative = inhibition, most hits filed as inhibitors; recombinant rTrxR1, NADPH fluorescence consumption, selenite substrate; AID 588453, 2011; actives 1% (n = 390,000); further: potency means the concentration at half of the fitted maximal effect; on the % scale 0 is the no-effect control and ±100 the full control effect; nearly all actives have a fitted effect of over 65% in size
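Rat TrxR1 (90 nM in the dispensed reagent) was pre-reduced with 400 uM NADPH for 5 min at room temperature, then incubated with compound for 15 min. After 400 uM selenite was added, NADPH fluorescence (Ex 340/Em 450 nm) was followed for 8 min.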
Pin1 inhibitor – qHTS Assay to Find Inhibitors of Pin1 | actives 0.009% (n = 390,000) | Pin1 FP peptide displacement, HiFluor488, 10 min | Potency, µM (doses to about 115 µM), for the others: at the top dose activity, negative = inhibition, usual class: inhibitors | Peptidyl-prolyl cis-trans isomerase NIMA-interacting 1 (Homo sapiens), Q13526; active means well fitted inhibition curve with a large enough effect in the polarisation, with a control signal flat, not every such curve was filed as active; inconclusive means small, poorly fitted or top-dose-only effect, or effect the other way, or a change in a side signal; inactive means no such curve, though single readings can be large or run the other way; the % refers to the polarisation; further: potency means the concentration at half of the fitted maximal effect; on the % scale 0 is the no-effect control and ±100 the full control effect
Target sequence (Q13526 whole entry, looked up): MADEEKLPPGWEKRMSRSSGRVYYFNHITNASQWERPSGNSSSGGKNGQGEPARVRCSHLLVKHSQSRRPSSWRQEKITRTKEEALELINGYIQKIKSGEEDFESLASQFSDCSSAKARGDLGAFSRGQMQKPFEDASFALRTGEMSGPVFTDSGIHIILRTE
TRb-SRC2 inh – Protein Interaction Secondary Assay for Inhibitors of the Interaction of Thyroid Hormone Receptor and Steroid Receptor Coregulator 2, Alpha Screen; AID 2444, 2010; shares compounds with TrxR1 inh-1; AlphaScreen TRb LBD-SRC2 peptide binding, luminescence; Potency, µM; actives 50% (n = 30); calls by dose curve
HepG2 tox – Cell Viability Secondary Assay for Inhibitors of the Interaction of Thyroid Hormone Receptor and Steroid Receptor Coregulator 2; shares compounds with TrxR1 inh-1; HepG2 viability, ATP luminescence (CellTiter-Glo), 72 h; Potency, µM; actives 50% (n = 40); calls by dose curve
AR-SRC2 inh – Androgen Receptor Selectivity Assay for Inhibitors of the Interaction of Thyroid Hormone Receptor and Steroid Receptor Coregulator 2 | shares compounds with TrxR1 inh-1 | AR-LBD Tx-SRC2-3 fluorescence polarization, 3 h | calls only | 25 tested, under 10 active | AID 2448, 2010; call rule not given here
PPARg DRIP2 FP – PPAR gamma Selectivity Assay For Inhibitors of the Interaction of Thyroid Hormone Receptor and Steroid Receptor Coregulator 2; shares compounds with TrxR1 inh-1; PPARg LBD / Texas Red DRIP-2 peptide, fluorescence polarization, 3 h; Potency, µM; 25 tested, under 10 active; AID 2449, 2010; calls by dose curve
VDR-SRC2 FP sel – Vitamin D Receptor Selectivity Assay for Inhibitors of the Interaction of Thyroid Hormone Receptor and Steroid Receptor Coregulator 2; 25 tested, under 10 active; shares compounds with TrxR1 inh-1; Potency, µM; VDR LBD/SRC2-3 peptide, fluorescence polarization, 3 h; AID 2455, 2010; calls by dose curve
TRb-SRC2 FP Fluo – Secondary Confirmation Assay for Inhibitors of the Interaction of Thyroid Hormone Receptor and Steroid Receptor Coregulator 2, Fluorescein Fluoroprobe | 20 tested, under 10 active | Potency, µM | shares compounds with TrxR1 inh-1 | TRb LBD / fluorescein-SRC2 peptide, fluorescence polarization; call rule not given here
GR inh – qHTS Assay for Inhibitors of Mammalian Selenoprotein Thioredoxin Reductase 1 (TrxR1): Counterassay in Glutathione Reductase (GR) | shares compounds with TrxR1 inh-1 | purified GR, DTNB reduction absorbance 405 nm kinetic | activity change, negative = inhibition, % at 57.1 µM | 55 tested, under 10 active
TrxR1 inh-2 – qHTS Assay for Inhibitors of Mammalian Selenoprotein Thioredoxin Reductase 1 (TrxR1): Hit Validation in Primary Screen | shares compounds with TrxR1 inh-1 | actives 50% (n = 55) | Potency, µM, hits mostly inhibitors | recombinant TrxR1, NADPH fluorescence consumption, selenite substrate | AID 652023, 2013
TrxR1 insulin – qHTS Assay for Inhibitors of Mammalian Selenoprotein Thioredoxin Reductase 1 (TrxR1): Insulin MOA Assay; actives 20% (n = 55); shares compounds with TrxR1 inh-1; TrxR1 Trx-coupled insulin reduction, NADPH absorbance 340 nm; AID 652037, 2013; Potency, µM;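 active means compounds with a measured potency under 100 micromolar; inconclusive means filed, but no rule given; inactive means potency at or above that, or unmeasurable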
TrxR1 inh-3 – qHTS Assay for Inhibitors of Mammalian Selenoprotein Thioredoxin Reductase 1 (TrxR1): DTNB Assay. Potency, µM. shares compounds with TrxR1 inh-1. actives 90% (n = 55). purified TrxR1, DTNB reduction, A412;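 active means a half-inhibiting concentration could be measured and was below 100 µM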
Starred values were filed as active, the others as inactive; i = inactive; ? = inconclusive; · = no result shown; [ ] = another dose, or the depositor's remark. Unless noted, the call rests on the fitted dose curve; in most records, active means well fitted curve in the direction sought with a large enough effect; inconclusive means small, poorly fitted or top-dose-only effect, or another doubt; inactive means no such curve, though single readings can be large; an effect the other way counts as inactive or inconclusive.

SMILES	TrxR1 substrate	pAkt inh	N370S GC mod	AT treatment	TrxR1 inh-1	Pin1 inhibitor	HepG2 tox	GR inh	TrxR1 inh-2	TrxR1 insulin	TrxR1 inh-3	others
O=C(NC(=S)Nc1ccc(N2CCOCC2)cc1)c1cccc(Cl)c1	-11%	i	4%	-5%	10µM*	20%	·	-4	5.3*	i	2.6µM*
Cc1cc(S(=O)(=O)c2ccc([N+](=O)[O-])cn2)ccc1Br	10%[57.1 µM]	i	·	·	0.11µM*	1%	·	-1	0.12*	35µM*	0.011µM*
Cc1cc2c(s1)c1cnn(Cc3cccc(Cl)c3F)c(=O)c1n2C	·	·	·	·	·	16%	·	·	·	·	·
CC(OC(=O)c1ccc(S(C)(=O)=O)c([N+](=O)[O-])c1)C(=O)NC1C2CC3CC(C2)CC1C3 (stereo not given)	·	·	·	·	·	·	8.2µM*	·	·	·	·
CS(=O)(=O)c1ccc(C(=O)OCC(=O)NC(=O)NC2CCCCC2)cc1[N+](=O)[O-]	-4%	·	·	·	7.1µM*	1%	i	·	·	·	·	TRb-SRC2 inh=17µM*;AR-SRC2 inh=i;PPARg DRIP2 FP=?;VDR-SRC2 FP sel=49µM*;TRb-SRC2 FP Fluo=14µM*
COc1cccc(CNC(=O)COC(=O)c2ccc(S(C)(=O)=O)c([N+](=O)[O-])c2)c1	0%	·	·	·	1.3µM*	2%	i	·	·	·	·	TRb-SRC2 inh=i;AR-SRC2 inh=i;PPARg DRIP2 FP=i;VDR-SRC2 FP sel=i;TRb-SRC2 FP Fluo=i
Cn1nnnc1Sc1ncnc2scc(-c3ccc4c(=O)ccoc4c3)c12	·	·	·	·	·	-4%	·	·	·	·	·
O=C(Nc1ccccc1)c1ccc2nc(-c3ccco3)c(-c3ccco3)nc2c1	-6%	i	15%	7%	4µM*	?	·	-27	3.8*	i	1.6µM*
Cc1ccc(F)cc1NC(=O)COC(=O)c1ccc(S(C)(=O)=O)c([N+](=O)[O-])c1	1%	·	·	·	2µM*	0%	13µM*	·	·	·	·	TRb-SRC2 inh=i;TRb-SRC2 FP Fluo=i
COC1=C(OC)C(=O)c2ccccc2C1=O	24%[57.1 µM]	·	2%	·	12%[57.1 µM]	·	·	·	·	·	·
CS(=O)(=O)c1ccc(C(=O)OCC(=O)NCC2CCCO2)cc1[N+](=O)[O-] (stereo not given)	2%	·	·	·	3.5µM*	11%	?	·	·	·	·	TRb-SRC2 inh=i;AR-SRC2 inh=i;PPARg DRIP2 FP=i;VDR-SRC2 FP sel=i;TRb-SRC2 FP Fluo=i
Cn1c(N)c(C(=O)COC(=O)C2CCCC2)c(=O)n(C)c1=O	-14%[57.1 µM]	i	-8%	-11%	10%[57.1 µM]	0%	·	·	·	·	·
O=C(c1ccc(-c2ccc([N+](=O)[O-])cc2)o1)N1CCCCCCC1	-11%	i	·	10%	5µM*	4%	·	-19	4.7*	i	1µM*
COc1cc(CO)ccc1OCC(=O)N1CCc2ccccc21	-1%	i	-2%	-7%	17%	-1%	·	·	·	·	·
CCC(OC(=O)c1ccc(S(C)(=O)=O)c([N+](=O)[O-])c1)C(=O)NC1C2CC3CC(C2)CC1C3 (stereo not given)	·	·	·	·	·	·	7.6µM*	·	·	·	·
Cc1c(P(=S)(c2ccccc2)c2ccccc2)c2ccccc2n1CCc1ccccc1	·	·	·	·	·	-3%	·	·	·	·	·
COc1cccc(NC(=O)/C=C/c2ccco2)c1	-7%	i	-5%	-2%	-69%	11%	·	·	·	·	·
CN(C)c1ccc(/C=C/c2ccnc3ccccc23)cc1C=O	4%	·	·	·	?	·	·	·	·	·	·
Fc1ccc(/C=C2\CCCC3=C2Nc2ncnn2C3c2ccc(F)cc2)cc1 (stereo not given)	1%[57.1 µM]	i	3%	?	0.71µM*	1%	·	-16	3*	i	0.25µM*

Screening results: PubChem, National Center for Advancing Translational Sciences (NCATS)
